Results taken from PubChem BioAssay (NCI).
This is part of a sample that, as a whole, favours compounds with a hit. Of some 83,000 tested, about 20% had one in any assay.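 Percent growth is the endpoint: 0 to 100 indicates growth inhibition (40 means 60% inhibition), 0 means no net growth, and negative values indicate cell death.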 Active and inactive are the calls of the source. How the source made its calls: active means growth percent below 10; inactive means the rest.

Tested on: HL-60(TB) leukemia
Test: NCI-60 one-dose screen, 48 h (100 = growth as untreated, 0 = no growth, -100 = all killed)
Details: 10 µM unless noted

| SMILES | growth |
| --- | --- |
| CC1(c2ccccc2)NC(=O)N(CC(=O)Nc2cccc(I)c2)C1=O (stereo not drawn) | 84.2% (inactive) |
| COc1cccc(-c2nc3occn3c2-c2ccnc(NCCCNS(=O)(=O)c3cccc(F)c3)n2)c1 | 112% (inactive) |
| Oc1ccc2ccccc2c1N=Nc1nccs1 | -44.3% (active) |
